Experimental data as given in PubChem BioAssay (NCATS).
Results filed as inconclusive are left out. Where a call stands in place of a potency, no number is given. Activity calls are given as the source filed them. The call rests on the fitted dose curve; in most records, active means well fitted curve in the direction sought with a large enough effect; inconclusive means small, poorly fitted or top-dose-only effect, or another doubt; inactive means no such curve, though single readings can be large; an effect the other way counts as inactive or inconclusive.

test: qHTS of pediatric cancer cell lines to identify multiple opportunities for drug repurposing: Confirmatory screen for OHS-50 cells (AID 1347128); conditions: OHS-50 osteosarcoma cells viability; series mostly up to 45.9 µM;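 further: compound exposure lasted 48 h at 37 degrees C; nearly all actives have a fitted effect of over 55% in size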
Procedure, shortened: (§1)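 Viability after 48 h compound treatment at 37C, 500-1,000 cells/well, read as ATP luminescence with CellTiter-Glo. Primary screens used 11-point (MIPE, 0.78 nM-46 µM) or 8-point (NPC, 0.59 nM-46 µM) final concentrations; follow-up screens used 11-point dilutions.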
Potency means the concentration at half of the fitted maximal effect.

| Compound | Potency |
| --- | --- |
| C[C@@]1(C(=O)Nc2ccc(F)nc2)CCCN1c1nc(Nc2cc(C3CC3)[nH]n2)c2cccn2n1 | 5.22 µM (active) |
| CC(C)CN(C[C@@H](O)[C@H](Cc1ccccc1)NC(=O)O[C@H]1CO[C@H]2OCC[C@H]21)S(=O)(=O)c1ccc(N)cc1 | inactive |
| COc1cc([C@@H]2c3cc4c(cc3[C@@H](O[C@@H]3O[C@@H]5CO[C@@H](C)O[C@@H]5[C@H](O)[C@@H]3O)[C@H]3COC(=O)[C@H]23)OCO4)cc(OC)c1O | 8.27 µM (active) |
| Cc1ccc2c(c1)C(=O)[C@]1(O)CCN(c3ccccc3)C1=N2 | inactive |
| C[C@@H]1O[C@@H](O[C@H]2CC[C@@]3(C)[C@H](CC[C@@H]4[C@H]3C[C@@H](O)[C@]3(C)[C@@H](C5=CC(=O)OC5)CC[C@]43O)C2)C[C@H](O)[C@@H]1O[C@H]1C[C@H](O)[C@H](O[C@H]2C[C@H](O)[C@@H](O)[C@@H](C)O2)[C@H](C)O1 (stereo in doubt) | inactive |
| CCC[C@H](Nc1nc(-c2ccc(NC(=O)NCC)c(OC)c2)ncc1C)c1cccnc1 | 0.329 µM (active) |
| Cc1cnc(-c2cc(N3CCN(C(=O)CCS(C)(=O)=O)CC3)ncc2Cl)c(C)c1 | inactive |
| COc1ccc2c(c1)c(C1=C(c3c[nH]c4ccccc34)C(=O)NC1=O)cn2CCCN(C)C | 23.3 µM (active) |
| CC1(C)OC2CC3C4CC(F)C5=CC(=O)C=CC5(C)C4C(O)CC3(C)[C@]2(C(=O)CO)O1 (stereo not given in full) | inactive |
| CCC(=O)N1CCN(c2ccc(-n3c(=O)ccc4cnc5ccc(-c6cnc7ccccc7c6)cc5c43)cc2C(F)(F)F)CC1 | inactive |
| FC(F)(F)c1ccc(C=Cc2nc(COc3ccc(CCCCn4ccnn4)cc3)co2)cc1 | inactive |
| CC1CNc2c(cccc2S(=O)(=O)N[C@@H](CCCN=C(N)N)C(=O)N2CC[C@@H](C)C[C@@H]2C(=O)O)C1 (stereo not given in full) | inactive |

test: qHTS of pediatric cancer cell lines to identify multiple opportunities for drug repurposing: Confirmatory screen for SK-N-SH cells (AID 1347129); conditions: SK-N-SH neuroblastoma cell viability; series mostly up to 46.1 µM;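 further: cells exposed to compound for 48 h before viability read; nearly all actives have a fitted effect of over 60% in size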
Procedure, shortened: as §1

| Compound | Potency |
| --- | --- |
| C[C@@]1(C(=O)Nc2ccc(F)nc2)CCCN1c1nc(Nc2cc(C3CC3)[nH]n2)c2cccn2n1 | 1.66 µM (active) |
| O=C1Nc2ccc(I)cc2C1=Cc1cc(Br)c(O)c(Br)c1 | inactive |
| CNC(=O)[C@H](CC1=CN=C2C=CCC=C12)NC(=O)[C@@H](CC(=O)NO)CC(C)C | inactive |
| Cc1ccc2c(c1)C(=O)[C@]1(O)CCN(c3ccccc3)C1=N2 | inactive |
| C[C@@H]1O[C@@H](O[C@H]2CC[C@@]3(C)[C@H](CC[C@@H]4[C@H]3C[C@@H](O)[C@]3(C)[C@@H](C5=CC(=O)OC5)CC[C@]43O)C2)C[C@H](O)[C@@H]1O[C@H]1C[C@H](O)[C@H](O[C@H]2C[C@H](O)[C@@H](O)[C@@H](C)O2)[C@H](C)O1 (stereo in doubt) | 0.215 µM (active) |
| CCC[C@H](Nc1nc(-c2ccc(NC(=O)NCC)c(OC)c2)ncc1C)c1cccnc1 | inactive |
| Cc1cnc(-c2cc(N3CCN(C(=O)CCS(C)(=O)=O)CC3)ncc2Cl)c(C)c1 | inactive |
| COc1ccc2c(c1)c(C1=C(c3c[nH]c4ccccc34)C(=O)NC1=O)cn2CCCN(C)C | 16.6 µM (active) |
| CCC(c1ccc(O)cc1)C(CC)c1ccc(O)cc1 (stereo not given) | inactive |
| CC1(C)OC2CC3C4CC(F)C5=CC(=O)C=CC5(C)C4C(O)CC3(C)[C@]2(C(=O)CO)O1 (stereo not given in full) | inactive |
| CCC(=O)N1CCN(c2ccc(-n3c(=O)ccc4cnc5ccc(-c6cnc7ccccc7c6)cc5c43)cc2C(F)(F)F)CC1 | inactive |
| CC[C@]1(O)C[C@H]2CN(CCC3=c4ccccc4=N[C]3[C@@](C(=O)OC)(c3cc4c(cc3OC)N(C)[C@H]3[C@@](O)(C(N)=O)[C@H](O)[C@]5(CC)C=CCN6CC[C@]43[C@@H]65)C2)C1 | 1.18 µM (active) |
| FC(F)(F)c1ccc(C=Cc2nc(COc3ccc(CCCCn4ccnn4)cc3)co2)cc1 | inactive |
| CCOC(=O)[C@H](CCc1ccccc1)N[C@@H](C)C(=O)N1CCCC1C(=O)O (stereo not given in full) | inactive |
| CC1(C)CC(=O)c2c(C(F)(F)F)nn(-c3ccc(C(N)=O)c(NC4CCC(O)CC4)c3)c2C1 (stereo not given) | 0.264 µM (active) |
| COc1cc2c(cc1OC)[C@@H]1Cc3ccc(OC)c(OC)c3CN1CC2 | inactive |
| CC(=O)N1CCN(c2ccc(OCc3nn(C)c(C)c3-c3cccc4c(CCCOc5cc(C)c(Cl)c(C)c5)c(C(=O)O)n(Cc5cccnc5)c34)cc2)CC1 | inactive |
| CC1CNc2c(cccc2S(=O)(=O)N[C@@H](CCCN=C(N)N)C(=O)N2CC[C@@H](C)C[C@@H]2C(=O)O)C1 (stereo not given in full) | inactive |
